This passage reports Inhibition results from ChEMBL document CHEMBL4513135, “CO-ADD screening of IQOG CSIS (Spain) compounds”.

One assay has as its system Klebsiella pneumoniae. Particulars: Concentration 32 ug.mL-1, ASSAY_TEST Inhibition of Bacterial Growth, detection method Absorption (OD600), MEDIA CAMHB, plate type 384well, NBS, CORNING #3640, time 18 hr.
Another assay has as its system Candida albicans. As to conditions: 32 ug/mL.
Another assay relates to Cryptococcus neoformans. Particulars: Concentration 32 ug.mL-1, ASSAY_TEST Inhibition of Fungal Growth, detection method Resazurin, Absorption (OD600-OD570), plate type 384well, NBS, CORNING #3640.

Values joined by “and” are separate entries in the source; they are usually repeats but may differ in a detail not shown here. Identical values can stand only once. Measured potencies and affinities stand elsewhere.

As a reminder, the Inhibition is the drop in the measured response relative to a control, in per cent. Consider `COc1nc2ccc(C)cc2cc1C=O`, for which the values for the Inhibition with Klebsiella pneumoniae, with Candida albicans and with Cryptococcus neoformans were -5.34%, 5.7% and -4.83%, respectively.

For the compound `O=C(N/N=C/Cc1ccccc1)c1cc2ccccc2[nH]1`, the Inhibition in the assay on Klebsiella pneumoniae is 10.16%; with Candida albicans it was -1.49%; in the assay on Cryptococcus neoformans it was -3.25%.

As for `COc1cccc(C2C(C#N)=C(N)Oc3ccc4ccccc4c32)c1` (centres undefined), the Inhibition was 12.24% in the assay on Klebsiella pneumoniae, 1.77% in the assay with Candida albicans and -37.42% with Cryptococcus neoformans.

In the case of `N#CC1(Br)C(=NBr)Oc2ccc3ccccc3c2C1c1ccc([N+](=O)[O-])cc1` (centres undefined), the Inhibition in the assay with Klebsiella pneumoniae is -0.48%; in the assay on Candida albicans, 2.19%; in the assay on Cryptococcus neoformans it was -71.87%.

Regarding `N#CC1(Br)C(=N)Oc2ccc3ccccc3c2C1c1ccccc1` (centres undefined), the Inhibition in the assay with Klebsiella pneumoniae (32 ug/mL) was 8.56% and 13.61%; in the assay with Candida albicans, 5.08% and 2.03%; in the assay on Cryptococcus neoformans (32 ug/mL), -52.48% and -41.25%.

Regarding `CCOC(=O)c1c(C)nc(NC2CCN(Cc3ccccc3)CC2)c(C#N)c1-c1ccccc1`, the figures for the Inhibition with Klebsiella pneumoniae, in the assay on Candida albicans and with Cryptococcus neoformans were 11.42%, 3.26% and -46.25%, respectively.

Take `N#C/C(=C\c1ccccc1)C(=O)c1ccccc1`: the Inhibition with Klebsiella pneumoniae is 5.05%; in the assay with Candida albicans, 4.89%; in the assay on Cryptococcus neoformans, 5.95%.

In the case of `CCOC(=O)/C(C#N)=C\c1ccc(Cl)cc1`, the Inhibition was 4.33% with Klebsiella pneumoniae, -0.09% in the assay with Candida albicans and -5.03% with Cryptococcus neoformans.

Take `CC(=O)Nc1n[nH]c2nc(N)c(C#N)c(-c3ccccc3)c12`: the Inhibition with Klebsiella pneumoniae is 17.23%; with Candida albicans, 3.09%; with Cryptococcus neoformans, -57.93%.

As to `C#CCN(C)Cc1cc2cc(OCCCC3CCN(Cc4ccc(C#N)cc4)CC3)ccc2n1C`, the Inhibition is 2.67% with Klebsiella pneumoniae, 4.18% in the assay on Candida albicans and -50.05% with Cryptococcus neoformans.

For `COC1=C(C#N)C(c2ccccc2)C(C=O)=C(Cl)N1` (centres undefined), the Inhibition was 16.25% in the assay with Klebsiella pneumoniae, 4.19% in the assay on Candida albicans and -31.69% in the assay on Cryptococcus neoformans.

Consider `COc1cccc(C2C(C#N)=C(N)Oc3[nH]nc(C)c32)c1` (centres undefined), for which the Inhibition in the assay with Klebsiella pneumoniae is 26.54%; in the assay on Candida albicans it was 0.08%; in the assay on Cryptococcus neoformans it was -0.28%.

As to `CC1=C(CO)C(c2ccc(C#N)cc2)C(C#N)=C(N)O1` (centres undefined), the results for the Inhibition with Klebsiella pneumoniae, in the assay on Candida albicans and with Cryptococcus neoformans were 10.02%, 5.46% and -8.41%, respectively.

On to `N#Cc1c(N)nc(NC2CCN(Cc3ccccc3)CC2)c(C#N)c1-c1ccccc1`, for which the Inhibition with Klebsiella pneumoniae was 9.32%; in the assay with Candida albicans, 2.69%; with Cryptococcus neoformans, -66.18%.

With `CC(C)(C)OC(=O)N[C@H]1CC[C@H](O)CC1`, the values for the Inhibition with Klebsiella pneumoniae, in the assay on Candida albicans and in the assay with Cryptococcus neoformans were 7.91%, 0.02% and -36.58%, respectively.

As to `CC(C)(C)OC(=O)Nc1ccc(Br)cn1`, the Inhibition with Klebsiella pneumoniae is 23.74%; in the assay on Candida albicans, 1.83%; in the assay with Cryptococcus neoformans, -55.05%.

Consider `COc1ccccc1[C@H]1c2c(ccc3ccccc23)O/C(=N\Br)[C@@]1(Br)C#N`, for which the Inhibition in the assay with Klebsiella pneumoniae is 5.34%; with Candida albicans, 8.63%; with Cryptococcus neoformans it was -5.55%.

`N#CC1(Br)C(=NBr)Oc2ccc3ccccc3c2C1c1ccccc1` (centres undefined): the values for the Inhibition with Klebsiella pneumoniae, in the assay on Candida albicans and with Cryptococcus neoformans were -3%, 3.44% and -1.83%, respectively.

On to `CC1Cc2ccccc2N1/N=C/c1ccccc1` (centres undefined), for which the Inhibition was 2.26% in the assay with Klebsiella pneumoniae, -2.78% in the assay with Candida albicans and -3.88% in the assay on Cryptococcus neoformans.

As to `COc1ccc(C2c3ccc4ccccc4c3Oc3nc4c(c(N)c32)CCCC4)c(OC)c1` (centres undefined), the Inhibition with Klebsiella pneumoniae is 4.09%; in the assay with Candida albicans, 0.01%; in the assay with Cryptococcus neoformans it was -0.17%.

Take `CC(=NNC(N)=O)c1c[nH]c2ccccc12`: the values for the Inhibition in the assay with Klebsiella pneumoniae, in the assay with Candida albicans and in the assay with Cryptococcus neoformans were 10.53%, 5.46% and -5.64%, respectively.

As for `Cc1cnc(NC(=O)OC(C)(C)C)c(Br)c1`, the results for the Inhibition in the assay with Klebsiella pneumoniae, in the assay with Candida albicans and with Cryptococcus neoformans were 17.7%, -0.1% and -60.78%, respectively.

On to `O=C1OC(c2ccccc2)=NC1=Cc1ccccc1Cl`, for which the Inhibition with Klebsiella pneumoniae was 11.08%; in the assay on Candida albicans, 1.66%; in the assay with Cryptococcus neoformans it was -1.51%.

Consider `O=C(N/N=C/Cc1ccccc1)c1cc2ccccc2n1Cc1ccccc1`, for which the results for the Inhibition in the assay with Klebsiella pneumoniae, in the assay on Candida albicans and with Cryptococcus neoformans were 4.61%, 1.98% and -1.83%, respectively.

With `CC(C)C(=O)N/N=C/c1c[nH]c2ccccc12`, the Inhibition in the assay with Klebsiella pneumoniae was 19.59%; with Candida albicans, -0.11%; in the assay with Cryptococcus neoformans, -5.03%.

Regarding `CCOC(=O)c1cc(C#N)c(N)nc1C`, the Inhibition in the assay with Klebsiella pneumoniae was 5.86%; with Candida albicans it was 2.73%; in the assay with Cryptococcus neoformans it was -17.38%.

For `Cl.Cl.Cn1c(CNc2ccccc2)cc2cc(OCCCC3CCN(Cc4ccccc4)CC3)ccc21`, the Inhibition in the assay with Klebsiella pneumoniae was 5.5%; with Candida albicans, 1.7%; in the assay with Cryptococcus neoformans, -74.16%.

Regarding `Cc1ccc2nc(Cl)c(/C=N/OCc3ccccc3)cc2c1`, the Inhibition was 9.15% in the assay with Klebsiella pneumoniae, 2.45% in the assay with Candida albicans and -9.27% with Cryptococcus neoformans.

For the compound `C=C1CN(Cc2ccccc2)c2c(C#N)c(-c3ccccc3)c(C#N)c(=N)n21`, the Inhibition with Klebsiella pneumoniae is 17.58%; in the assay on Candida albicans, 2.82%; in the assay with Cryptococcus neoformans, -53.83%.

Consider `CC(=O)/C=C/C1CCN(Cc2ccccc2)CC1`, for which the Inhibition in the assay with Klebsiella pneumoniae is 7.64%; in the assay on Candida albicans it was 0.43%; in the assay on Cryptococcus neoformans it was -60.96%.

Turning to `COc1ccc(CNNC(=O)c2cc3ccccc3[nH]2)cc1O`, the Inhibition came out at 4.75% in the assay with Klebsiella pneumoniae, 0.7% in the assay with Candida albicans and 0.55% with Cryptococcus neoformans.

Regarding `COC(=O)C(=Cc1ccc(OC)cc1)NC(C)=O`, the results for the Inhibition in the assay on Klebsiella pneumoniae, in the assay on Candida albicans and in the assay on Cryptococcus neoformans were 12.98%, -0.11% and -2.55%, respectively.

Regarding `C#CCN(C)Cc1cc2cc(OCCCC3CCN(Cc4ccc(OC)c5ncccc45)CC3)ccc2n1C`, the Inhibition was -9.53% in the assay with Klebsiella pneumoniae, 0.97% with Candida albicans and -73.89% in the assay on Cryptococcus neoformans.
